Here are results for eight compounds from PubChem BioAssay (NCI).

Some test systems named below: NCI-H23 lung; NCI-H226 lung; NCI-H322M lung; HOP-62 NSCLC; NCI-H460 lung; HOP-92 NSCLC; NCI-H522 lung; 786-0 renal; COLO 205 colon; DU-145 prostate; K-562 leukemia; MALME-3M melanoma; MDA-MB-231 breast; RXF 393 renal; SF-268 CNS; SF-295 CNS; SF-539 CNS; UACC-257 melanoma; M14 melanoma; A549/ATCC NSCLC.
Assay in all cases: NCI-60 one-dose screen, 48 h (100 = growth as untreated, 0 = no growth, -100 = all killed)
Holding throughout (details): 10 µM unless noted

Structures are written as SMILES. Compounds without any hit were thinned out: in the full panel of roughly 83,000, 20% have a hit.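 Assay: single dose, 48 h. Readout: percent growth (0 = no net growth; negative = cell death). Active: <10.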 Values without a mark were called inactive. Active and inactive are the calls of the source.

Turning to `N=C(N)SCc1cccc2c(CSC(=N)N)cccc12`, the growth in the assay with NCI-H23 lung is 99.2%; in the assay with NCI-H226 lung, 87.9%; in the assay with NCI-H322M lung it was 90.7%; in the assay on HOP-62 NSCLC, 95.1%; with NCI-H460 lung it was 103%; with HOP-92 NSCLC it was 83.8%. Moreover, the growth in the assay on NCI-H522 lung is 104%; with 786-0 renal, 99.3%; in the assay with COLO 205 colon, 108%; with DU-145 prostate it was 107%; in the assay with K-562 leukemia it was 103%; with MALME-3M melanoma, 102%. For the same compound, the growth in the assay with MDA-MB-231 breast is 98.6%; with RXF 393 renal, 113%; with SF-268 CNS, 97.2%; with SF-295 CNS it was 113%; with SF-539 CNS, 100%; in the assay on UACC-257 melanoma, 95.9%. Also, the growth with M14 melanoma is 105%.
In the case of `COc1cc(/C=C/c2cc(/C=C/c3ccc(O)c(OC)c3)n(C(=O)Nc3ccc(F)cc3)n2)ccc1O`, the growth was 10.7% with NCI-H23 lung; 15.9% in the assay on NCI-H226 lung; 27.3% with NCI-H322M lung; 30.2% in the assay on HOP-62 NSCLC; 8.35% (active) in the assay with NCI-H460 lung; -3.45% (active) with HOP-92 NSCLC. Further, the growth in the assay on A549/ATCC NSCLC was 12%; with 786-0 renal, -6.9% (active); with COLO 205 colon it was 8.73% (active); with DU-145 prostate, 6.78% (active); in the assay on K-562 leukemia it was 0.22% (active); in the assay on MALME-3M melanoma, 9.15% (active). Besides, the growth in the assay with MDA-MB-231 breast was 33.6%; with RXF 393 renal, -43.8% (active); in the assay with SF-268 CNS, 20.1%; in the assay with SF-295 CNS, -21.6% (active); in the assay with SF-539 CNS, 3.68% (active); in the assay on UACC-257 melanoma it was 13.7%. For the same compound, the growth in the assay with M14 melanoma was 2.69% (active).
Take `COc1ccc(C2=C/C(=C\c3ccc(Cl)cc3)C(=O)N2/N=C/c2ccc(Cl)cc2)cc1`: the growth is 103% in the assay on NCI-H23 lung; 93.1% in the assay on NCI-H226 lung; 89.7% in the assay with NCI-H322M lung; 97.8% in the assay with HOP-62 NSCLC; 106% with NCI-H460 lung; 72.8% in the assay with HOP-92 NSCLC. The growth in the assay with NCI-H522 lung was 73.9%; with 786-0 renal it was 103%; in the assay on COLO 205 colon it was 96.9%; in the assay on DU-145 prostate it was 105%; in the assay with K-562 leukemia, 89.2%; in the assay with MALME-3M melanoma, 96.4%. For the same compound, the growth in the assay with MDA-MB-231 breast was 88.8%; with RXF 393 renal it was 99.3%; in the assay on SF-268 CNS, 92.6%; in the assay on SF-295 CNS, 100%; in the assay on SF-539 CNS it was 101%; with UACC-257 melanoma, 88.7%. For the same compound, in the assay with M14 melanoma, the growth was 100%.
In the case of `COc1ccc2[nH]cc(-c3nc(-c4cn(C)c5ccncc45)cs3)c2c1`, the growth is 93.9% with NCI-H23 lung; 106% in the assay on NCI-H226 lung; 90.9% with NCI-H322M lung; 95.4% with HOP-62 NSCLC; -51% (active) with NCI-H460 lung; 98.2% with HOP-92 NSCLC. Also, the growth was 6.03% (active) in the assay on A549/ATCC NSCLC; 79% with 786-0 renal; 96.2% in the assay on COLO 205 colon; 2.58% (active) in the assay on DU-145 prostate; -26.3% (active) in the assay on K-562 leukemia; 86.9% in the assay on MALME-3M melanoma. Further, the growth was -61.7% (active) in the assay on MDA-MB-231 breast; -86.8% (active) in the assay with RXF 393 renal; 87.1% in the assay with SF-268 CNS; 76.3% in the assay on SF-295 CNS; -70.6% (active) in the assay with SF-539 CNS; 92.7% with UACC-257 melanoma. The growth in the assay on M14 melanoma was -88.7% (active).
With `CCCCCCC(CCCC)COC(=O)c1ccc(Cl)cc1` (stereo not drawn), the growth is 110% in the assay on NCI-H23 lung; 92.8% with NCI-H226 lung; 111% with NCI-H322M lung; 119% with HOP-62 NSCLC; 102% in the assay on NCI-H460 lung; 89.5% in the assay with HOP-92 NSCLC. The growth in the assay with NCI-H522 lung was 105%; with 786-0 renal it was 103%; with COLO 205 colon it was 108%; with DU-145 prostate, 105%; with K-562 leukemia it was 104%; with MALME-3M melanoma, 111%. Besides, the growth in the assay on MDA-MB-231 breast was 106%; with RXF 393 renal it was 105%; with SF-268 CNS, 102%; in the assay on SF-295 CNS it was 102%; in the assay with SF-539 CNS it was 106%; in the assay on UACC-257 melanoma, 112%. In the assay on M14 melanoma, the growth is 104%.
`COc1ccc(OC)c(-c2cn3nc(-c4c[nH]c5ccc(Br)cc45)sc3n2)c1`: the growth in the assay on NCI-H23 lung was 25%; in the assay with NCI-H226 lung, 89.9%; in the assay on NCI-H322M lung, 50.6%; in the assay with HOP-62 NSCLC, 60.9%; in the assay on NCI-H460 lung, -32.4% (active); in the assay on HOP-92 NSCLC, 46.5%. In addition, the growth was 8.67% (active) in the assay with NCI-H522 lung; 49.3% with 786-0 renal; 29.8% with COLO 205 colon; 29.3% in the assay on DU-145 prostate; 5.98% (active) in the assay on K-562 leukemia; 52.2% in the assay with MALME-3M melanoma. Also, the growth in the assay on MDA-MB-231 breast is 9.49% (active); in the assay with RXF 393 renal it was 67.8%; in the assay with SF-268 CNS, 18.3%; with SF-295 CNS, 54.1%; in the assay on SF-539 CNS, -12.8% (active); in the assay with UACC-257 melanoma, 84.9%. In the assay with M14 melanoma, the growth was 12.7%.
`COc1ccc2c(c1)c(-c1cc(-c3cn(C)c4ccc(OC)cc34)on1)cn2C`: the growth with NCI-H23 lung is 84.1%; in the assay on NCI-H226 lung, 88%; in the assay on NCI-H322M lung, 96.6%; with HOP-62 NSCLC, 141%; with NCI-H460 lung, 109%; in the assay with HOP-92 NSCLC, 59%. In addition, the growth was 90.2% in the assay with NCI-H522 lung; 102% in the assay on 786-0 renal; 112% with COLO 205 colon; 114% in the assay with DU-145 prostate; 98.5% in the assay on K-562 leukemia; 106% in the assay on MALME-3M melanoma. Moreover, the growth in the assay on MDA-MB-231 breast was 100%; with RXF 393 renal, 119%; in the assay on SF-268 CNS, 102%; with SF-295 CNS, 101%; in the assay with SF-539 CNS it was 101%; in the assay on UACC-257 melanoma, 107%. Further, the growth with M14 melanoma was 90.1%.
For the compound `Oc1c(CN2CCCC2)cc(COCc2ccccc2)c2cccnc12`, the growth in the assay with NCI-H23 lung is 31.3%; with NCI-H226 lung, 18.1%; in the assay with NCI-H322M lung, 16.7%; in the assay on HOP-62 NSCLC, 1.77% (active); in the assay on NCI-H460 lung it was 3.04% (active); in the assay on HOP-92 NSCLC it was 14.7%. Further, the growth is -2.04% (active) with NCI-H522 lung; 8.85% (active) in the assay with A549/ATCC NSCLC; 5.96% (active) with 786-0 renal; 71.4% in the assay on COLO 205 colon; 30.4% in the assay on DU-145 prostate; 12.2% with K-562 leukemia. The growth with MALME-3M melanoma was 30.8%; in the assay with MDA-MB-231 breast it was 35.9%; with RXF 393 renal, 46.5%; in the assay with SF-268 CNS, 23.2%; in the assay on SF-295 CNS it was 18.3%; in the assay on SF-539 CNS it was -5.32% (active). Besides, the growth was -16.1% (active) with UACC-257 melanoma and -2.08% (active) in the assay with M14 melanoma.
